Compounds with a hit are over-represented: about 10% of the library has one in this group of screens.
HCT116 bCat-KO: primary screen for growth suppressors in beta-catenin knockout HCT116 cells (colon tumor, human) | HCT116 beta-catenin knockout viability, CellTiter-Glo, 60 h; stronger effect = lower value | viability, % at 10 µM | 140,000 tested, 1.5% active | AID 818, 2007;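 active = viability at or under a set limit, the compound median less 4 SD, cut at about 6% in these data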;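 also: 0% = Hyamine 1622 control at 20 µM and 100% = untreated cell control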
ROMK primary: ROMK potassium channel modulators, primary screen, cell-based, thallium flux, MLSMR library | AID 1918, 2009 | 130,000 tested, 2% active | Tet-inducible ROMK, thallium flux fluorescence; actives lie on both sides | B-score at 10 µM;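 active = signal ratio slope over the read window, or its plate-corrected B-score, at least 3 SD from the plate mean, either direction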;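 also: B-score of the F/F0 ratio slope over 7 to 12 s after thallium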
Target sequence (P48048 whole entry, looked up): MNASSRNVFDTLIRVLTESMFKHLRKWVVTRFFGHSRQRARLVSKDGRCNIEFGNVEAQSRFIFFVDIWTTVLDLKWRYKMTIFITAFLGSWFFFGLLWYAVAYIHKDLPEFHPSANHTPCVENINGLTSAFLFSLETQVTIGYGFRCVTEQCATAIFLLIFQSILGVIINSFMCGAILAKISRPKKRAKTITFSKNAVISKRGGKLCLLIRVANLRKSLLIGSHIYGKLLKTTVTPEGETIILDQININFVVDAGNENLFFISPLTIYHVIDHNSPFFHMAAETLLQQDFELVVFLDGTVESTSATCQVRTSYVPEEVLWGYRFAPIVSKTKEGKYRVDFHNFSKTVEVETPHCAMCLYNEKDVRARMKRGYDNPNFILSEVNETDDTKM
Lmaj promast: Leishmania major promastigote growth inhibition, primary screen | Leishmania major promastigotes, resazurin fluorescence viability | inhibition, % at 10 µM | 200,000 tested, 9% active | AID 1063, 2008; in the data active = inhibition above about 50%;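 also: promastigotes grown with compound for 44 hours at 28 °C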
Insulin prom inh: inhibitors of insulin promoter-driven GFP, primary screen, imaging, TRM-6 cells (human fetal islet line), eGFP reporter, cell count. reporter expression induced with tamoxifen. inhibition, % at 2 µM. 130,000 tested, 0.9% active;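 active = inhibition above the mean plus 3 SD, with well images judged a real hit on visual review, cut at about 60% in these data, passing the limit was not always enough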
p97 ATPase inh: inhibitors of human p97 ATPase, primary screen, biochemical | Transitional endoplasmic reticulum ATPase (Homo sapiens), P55072 | recombinant p97 ATPase, Kinase-Glo ATP luminescence, 3 h | inhibition, % at 8 µM | 220,000 tested, 0.42% active; in the data active = inhibition above about 15%;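 also: 0% = DMSO vehicle and 100% = wells lacking enzyme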
PTEN del growth: growth suppression of PTEN-null HCT116, primary screen, cell-based, CellTiter-Glo. HCT116 PTEN-null viability, 60 h; stronger effect = lower value. viability, % at 10 µM. 140,000 tested, 1.2% active. AID 827, 2007;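 active = viability at or below a set limit, 4 SD under the median of all tested compounds, cut at about 3.7% in these data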;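 also: PTEN knockout HCT116 line with beta catenin targeted HCT116 as companion control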
* marks the source's active call; other numbers are inactive results.

What do the screens show for `CCCC(NC(=S)NCC1CCCO1)C12CC3CC(CC(C3)C1)C2` (stereo unspecified)?
ROMK primary: -0.15; Lmaj promast: 33; Insulin prom inh: -25; p97 ATPase inh: -8

Results for CCOC(=O)c1ccc(N=c2sc(C(=O)OC)cc(=O)n2CCCN2CCOCC2)cc1 ?
HCT116 bCat-KO: 6.0*; Lmaj promast: 100*; p97 ATPase inh: 3; PTEN del growth: 8

Results for Cc1ccc(C(C[N+](=O)[O-])c2c(C)[nH]n(-c3ccccc3)c2=O)cc1 (stereo unspecified) ?
HCT116 bCat-KO: 31; ROMK primary: -2.3; Lmaj promast: 97*; Insulin prom inh: 31; p97 ATPase inh: 2; PTEN del growth: 37

How did CCN(CC)CCOc1ccc2c(c1)C(=NO)c1cc(OCCN(CC)CC)ccc1-2 do in these assays?
HCT116 bCat-KO: 1.9*; Lmaj promast: 100*; Insulin prom inh: -5; p97 ATPase inh: -6; PTEN del growth: 2.0*

Results for Cc1ccc(NC(=O)CSc2ccccn2)cc1S(=O)(=O)N1CCOCC1 ?
ROMK primary: -0.13; Lmaj promast: 1; Insulin prom inh: 74*; p97 ATPase inh: 4

How did CCn1cc(C(=O)NC(=S)Nc2sc3c(c2C(=O)OC)CCCCCC3)cn1 do in these assays?
HCT116 bCat-KO: 9; Lmaj promast: -1; p97 ATPase inh: 5; PTEN del growth: 2.1*

What do the screens show for `Cc1nn(-c2ccccc2)c(C)c1/C=C/C(=O)OCC(=O)Nc1ncc(C(F)(F)F)cc1Cl`?
HCT116 bCat-KO: 86; Lmaj promast: -7; p97 ATPase inh: 3; PTEN del growth: 94

What do the screens show for `CCn1c(CC(=O)Nc2ccccc2)n[nH]c1=S`?
ROMK primary: -0.73; Lmaj promast: -7; Insulin prom inh: 64; p97 ATPase inh: -1

How did O=C(/C=C/c1ccc(N2CCC(c3ccccc3)=N2)cc1)c1ccccc1 do in these assays?
ROMK primary: -4.4*; Lmaj promast: -13; Insulin prom inh: -456; p97 ATPase inh: -1

Results for Nc1ccc(-c2nc3ccc([N+](=O)[O-])cc3[nH]2)cc1 ?
HCT116 bCat-KO: 80; ROMK primary: 0.28; Lmaj promast: 83*; Insulin prom inh: 10; p97 ATPase inh: -5; PTEN del growth: 81

What do the screens show for `COc1ccc(S(=O)(=O)N2CCC(N3CCN(c4ccccc4OC)CC3)CC2)cc1`?
ROMK primary: 1.3; p97 ATPase inh: -3

What do the screens show for `CCOC(=O)C1(Cc2ccccc2)CCN(Cc2ccc(COC)o2)CC1`?
Lmaj promast: 11; p97 ATPase inh: -2

Results for CCc1ccc(-n2c(SCc3c(C)noc3C)nnc2-c2ccncc2)cc1 ?
HCT116 bCat-KO: 89; ROMK primary: 0.017; Lmaj promast: 72*; Insulin prom inh: -33; p97 ATPase inh: -6; PTEN del growth: 91

Results for CCC(CC)C(=O)N(CCc1ccc(OC)cc1)Cc1nc2ccccc2c(=O)[nH]1 ?
HCT116 bCat-KO: 66; ROMK primary: -1.1; Lmaj promast: 100*; Insulin prom inh: -45; p97 ATPase inh: -2; PTEN del growth: 71

What do the screens show for `CCOC(=O)C1(Cc2ccccc2)CCN(Cc2ccc3c(c2)OCCO3)CC1`?
ROMK primary: 0.054; Lmaj promast: 92*; p97 ATPase inh: -7

How did CCOC(=O)CN(C(=O)CSc1nnc2c(n1)[nH]c1ccc(OC)cc12)c1ccc(F)cc1 do in these assays?
HCT116 bCat-KO: 73; ROMK primary: -0.0079; Lmaj promast: 90*; p97 ATPase inh: 2; PTEN del growth: 76

What do the screens show for `NC1=NC(=O)C2(COC(c3cccnc3)OC2)S1` (stereo unspecified)?
ROMK primary: -1.8; Lmaj promast: 22; Insulin prom inh: -82; p97 ATPase inh: 6

How did CC(C)(C)C(=O)NC(=S)NNC(=O)c1sc2ccccc2c1Cl do in these assays?
HCT116 bCat-KO: 3.0*; ROMK primary: 7.3*; Lmaj promast: 24; Insulin prom inh: 32; p97 ATPase inh: -5; PTEN del growth: 5

How did CCCCC(c1nnnn1C1CCCC1)N1CCN(C(=O)c2ccco2)CC1 (stereo unspecified) do in these assays?
HCT116 bCat-KO: 92; ROMK primary: -0.32; Lmaj promast: 58*; p97 ATPase inh: 2; PTEN del growth: 97

How did Cc1cc(N2CCN(C)CC2)nc2ccc(NC(=S)N3CCN(c4ccccn4)CC3)cc12 do in these assays?
ROMK primary: -0.89; Lmaj promast: 95*; p97 ATPase inh: -3

How did CCOc1cc(S(=O)(=O)N2CC=C(c3ccc(F)cc3)CC2)c(OCC)cc1-n1cnnn1 do in these assays?
HCT116 bCat-KO: 38; Lmaj promast: 62*; Insulin prom inh: -109; p97 ATPase inh: 4; PTEN del growth: 34

Results for O=C(NCc1ccc(Cl)cc1)c1ccc(OCC2CCCO2)cc1 (stereo unspecified) ?
HCT116 bCat-KO: 101; ROMK primary: 1.4; Lmaj promast: 44; Insulin prom inh: -5; p97 ATPase inh: 2; PTEN del growth: 98

What do the screens show for `O=C1CCCN1CCCN=c1c([N+](=O)[O-])nn(-c2ccc(Cl)cc2)n1O`?
ROMK primary: 0.049; Lmaj promast: 73*; p97 ATPase inh: -4

Results for Cc1cccc2cc(CN(CC3CCCO3)C(=O)NC3CCCCC3)c(=O)[nH]c12 (stereo unspecified) ?
HCT116 bCat-KO: 93; Lmaj promast: 7; Insulin prom inh: 31; p97 ATPase inh: -3; PTEN del growth: 91

What do the screens show for `N#CC1=C(N)OC2=C(CC/C2=C\c2ccc(F)cc2)C1c1ccc(F)cc1` (stereo unspecified)?
HCT116 bCat-KO: 68; Lmaj promast: 100*; p97 ATPase inh: 11; PTEN del growth: 63

What do the screens show for `Cn1c(SCc2ccccc2)nnc1-c1cccs1`?
HCT116 bCat-KO: 109; Lmaj promast: -4; Insulin prom inh: 3; p97 ATPase inh: 4; PTEN del growth: 87

How did CC1CCN(S(=O)(=O)c2ccc3c(c2)C(=NO)c2cc(S(=O)(=O)N4CCC(C)CC4)ccc2-3)CC1 do in these assays?
HCT116 bCat-KO: 0.8*; Lmaj promast: 16; Insulin prom inh: -5; p97 ATPase inh: -1; PTEN del growth: 1.2*

How did O=C(CN1CCC(Cc2ccccc2)CC1)N1CCc2ccccc2C1 do in these assays?
ROMK primary: -0.81; Lmaj promast: 79*; p97 ATPase inh: -1

What do the screens show for `CCC(=O)Nc1cccc(NC(=O)c2ccccc2Br)c1`?
HCT116 bCat-KO: 86; Lmaj promast: -3; p97 ATPase inh: -3; PTEN del growth: 88

How did CN1CC=C2C(C#N)=C(N)C(C#N)(C#N)C(c3ccsc3)C2C1 (stereo unspecified) do in these assays?
HCT116 bCat-KO: 83; Lmaj promast: 11; Insulin prom inh: -51; p97 ATPase inh: -3; PTEN del growth: 94

Results for Cc1ccccc1C(=O)NC(=S)Nc1ccc(Cc2ccncc2)cc1 ?
HCT116 bCat-KO: 93; ROMK primary: -0.21; Lmaj promast: 53*; Insulin prom inh: 27; p97 ATPase inh: 5; PTEN del growth: 96

Bioassay records as filed in PubChem.
